{
  "source": "PubChem BioAssay AID1626",
  "about": "(SRMLSC, 2009)",
  "note": "The campaign covered roughly 220,000 compounds. About 2,000 (0.91%) were called active. Inconclusive results (about 2%) are left out. These entries were drawn from the full list. Potency and affinity values are given separately. Values without a mark were called inactive. Rule as the data show it: inconclusive = inhibition above about 80% without an active follow-up result; inactive = below that; test concentration not stated here.",
  "data": [
    {"test": "M. tuberculosis H37Rv growth inhibitors, H37Rv strain (AID 1626);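 also: bacteria incubated seven days before Alamar blue readout; 0% = bacteria only wells and 100% = bacteria with antibiotic wells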", "settings": "hits give high values, concentration not given here", "units": {"inhibition": "%"}, "values": [
      {"compound": "CC1=CC(=O)N(c2ccc(C)cc2)C1c1ccc(Cl)cc1", "note": "(stereo not drawn)", "inhibition": 11.2},
      {"compound": "Cc1ccc2c(c1)c1c(n2CC(O)CNC2CCCC2)CCCC1", "note": "(stereo not drawn)", "inhibition": 27.5},
      {"compound": "Cc1ccc2c(c1)c1c(n2CC(O)CNC(C)(C)C)CCCC1", "note": "(stereo not drawn)", "inhibition": 3.21},
      {"compound": "COc1ccc(OC)c(NC(=O)CCc2c[nH]c3ccccc23)c1", "inhibition": 11.6},
      {"compound": "Cc1ccccc1C(=O)Nc1nnc(-c2ccncc2)o1", "inhibition": 1.04},
      {"compound": "COc1ccc(-c2nnc(NC(=O)C(C)C)o2)cc1", "inhibition": 28.3},
      {"compound": "Cc1ccc(NC(=O)Nc2nnc(-c3ccccc3)o2)cc1", "inhibition": 3.09},
      {"compound": "CCSc1nnc(-c2ccc(OC)cc2)o1", "inhibition": 10.5},
      {"compound": "Cc1ccccc1C(=O)Nc1nnc(-c2cccnc2)o1", "inhibition": 20.8},
      {"compound": "COc1ccc(-c2nnc(NC(=O)C3CC3)o2)cc1", "inhibition": 14.1},
      {"compound": "COc1ccc(NC(=O)c2cc(Cl)ccc2Cl)c([N+](=O)[O-])c1", "inhibition": 0.17},
      {"compound": "COc1ccc(Oc2ccc(NC(=O)c3ccccc3C)cc2)cc1", "inhibition": 9.33},
      {"compound": "O=C(N/N=C/c1ccc2c(c1)OCO2)c1cc(-c2ccccc2Cl)nc2ccccc12", "inhibition": 4.7},
      {"compound": "CSc1ccc(/C=C/C(=O)OCC(=O)NC(C)C)cc1", "inhibition": 0.59},
      {"compound": "O=C(Nc1ccccc1)NC1CCN(Cc2ccccc2)CC1", "inhibition": -1.63},
      {"compound": "O=C(Cn1c(=O)n(CC2CCCO2)c(=O)c2ccccc21)c1ccccc1", "note": "(stereo not drawn)", "inhibition": 1.39},
      {"compound": "O=C(CCCSc1nc2sc3c(c2c(=O)[nH]1)CCC3)NCCO", "inhibition": -2.38},
      {"compound": "O=C(NNC(=O)c1cccnc1)Nc1ccc(Cl)c(Cl)c1", "inhibition": -1.69},
      {"compound": "C=CCn1c(SCn2nnc3ccccc3c2=O)nc2scc(-c3cccs3)c2c1=O", "inhibition": -6.52},
      {"compound": "COc1cc(CCC(O)CC(=O)CCc2ccccc2)ccc1O", "note": "(stereo not drawn)", "inhibition": -13},
      {"compound": "O=C(Nc1nnc(-c2cccnc2)o1)c1cccc([N+](=O)[O-])c1", "inhibition": 74.6},
      {"compound": "COc1ccc(-c2nnc(-c3ccc(OCC(C)C)cc3)o2)cc1", "inhibition": -2.52},
      {"compound": "CCOC(=O)CNC(=O)Nc1nnc(-c2ccc(OCC)cc2)o1", "inhibition": -3.79},
      {"compound": "O=C(Nc1nn[nH]n1)c1cccc([N+](=O)[O-])c1", "inhibition": 2.86},
      {"compound": "CC(C)(C)c1cc(NC(=O)COc2ccc(Br)cc2)n(-c2ccccc2)n1", "inhibition": -8.73},
      {"compound": "COCCCNC(=O)c1ccc(-n2nc(C(F)(F)F)cc2-c2cccs2)cc1", "inhibition": 2.29},
      {"compound": "CC1=CC(c2ccc(Cl)cc2)n2nc(NS(=O)(=O)c3ccc(C)cc3)nc2N1", "note": "(stereo not drawn)", "inhibition": -12.5},
      {"compound": "CC1(C)CC(NC(=S)NC2CC2)CC(C)(C)N1", "inhibition": -4.39},
      {"compound": "O=C(CCCC(=O)OCC(=O)c1cccs1)Nc1ccc(F)cc1", "inhibition": -9.65},
      {"compound": "Cc1ccc(Oc2ccc(NC(=O)CCC(=O)OCC(=O)c3cccs3)cc2)cc1C", "inhibition": -2.17},
      {"compound": "O=C(c1cccnc1)N1CCC(Oc2ccc(C(=O)N3CCCCO3)cc2)CC1", "inhibition": 4.71},
      {"compound": "COCCN(C(=S)Nc1ccc(C)cc1)C(C)c1cccnc1", "note": "(stereo not drawn)", "inhibition": -5.81},
      {"compound": "CCCCCCn1c(CN2CCN(C(=O)OCC)CC2)nc2c1c(=O)n(C)c(=O)n2C", "inhibition": 6.21},
      {"compound": "O=C(Oc1ccc([N+](=O)[O-])cc1)c1cncc(Br)c1", "inhibition": 10.3},
      {"compound": "CCOc1ccc(OC(=O)c2cccnc2)cc1", "inhibition": 1.09},
      {"compound": "COc1ccc(OC(=O)c2cccnc2)cc1", "inhibition": 0.67},
      {"compound": "O=C(Oc1cccc(Br)c1)c1cccnc1", "inhibition": 13.2},
      {"compound": "CCCCOc1ccc(OC(=O)c2cccnc2)cc1", "inhibition": 6.86},
      {"compound": "CCCCCCCOC(=O)c1ccc(OC(=O)c2cccnc2)cc1", "inhibition": 8.62},
      {"compound": "CCCCCCOC(=O)c1ccc(OC(=O)c2cccnc2)cc1", "inhibition": 74.1},
      {"compound": "O=C(Oc1ccc(Br)cc1)c1cncc(Br)c1", "inhibition": -0.78},
      {"compound": "Cc1cccc(NC(=O)c2sc(Cl)nc2-c2ccccc2)c1", "inhibition": 8.83},
      {"compound": "COc1cccc(CC2(CO)CCCN(Cc3ccc4c(c3)OCCO4)C2)c1", "note": "(stereo not drawn)", "inhibition": 4.07},
      {"compound": "Cc1nc2cc(Cl)c([N+](=O)[O-])cc2s1", "inhibition": 7.87},
      {"compound": "CC(C)Oc1ccc(CCc2nnc(SC(C)C(=O)O)n2-c2ccccc2)cc1", "note": "(stereo not drawn)", "inhibition": 2.62},
      {"compound": "CCc1ccccc1N1C[C@@]23C=C[C@@H](O2)C(C(=O)OCC(C)C)[C@H]3C1=O", "note": "(stereo partly drawn)", "inhibition": -0.48},
      {"compound": "CCCCn1nc2cc(C(=O)N(CC)c3ccc(OC)cc3)ccc2c1OCC", "inhibition": 0.26},
      {"compound": "CN(C)c1ccc(C(=S)N2CCN(c3ccc([N+](=O)[O-])cc3)CC2)cc1", "inhibition": 9.45},
      {"compound": "COc1cc(NS(=O)(=O)c2ccc(NC(C)=O)cc2)ncn1", "inhibition": 6.36},
      {"compound": "COc1cc(NS(=O)(=O)c2ccc(N)cc2)nc(OC)n1", "inhibition": 14.8},
      {"compound": "O=C(CCC(=O)OCCCC(F)(F)C(F)(F)F)NC1CCCCC1", "inhibition": -2.21},
      {"compound": "COc1ccccc1NC(=O)c1[nH]c(C)c(C(C)=O)c1C", "inhibition": -2.28},
      {"compound": "Cc1nc(-c2ccccc2)sc1C1(C)CC(c2ccc([N+](=O)[O-])cc2)=NO1", "note": "(stereo not drawn)", "inhibition": -6.22},
      {"compound": "Brc1ccccc1-c1nnc(SCc2nc3ccccc3s2)o1", "inhibition": 36},
      {"compound": "CCN(CC)S(=O)(=O)c1cccc(-c2nnc(SCc3nc4ccccc4s3)o2)c1", "inhibition": 2.86},
      {"compound": "COc1ccc(/C=C/C(=O)c2ccc(NC(=O)c3cccs3)cc2)cc1OC", "inhibition": 5.93},
      {"compound": "C/C(=N\\NC(=O)CC(C)C)c1ccc(Cl)c(Cl)c1", "inhibition": -0.71},
      {"compound": "COc1ccc(CNCC(O)(c2ccccc2)c2ccc(Cl)cc2)cc1", "note": "(stereo not drawn)", "inhibition": -0.19},
      {"compound": "OC(CNCc1ccc(Cl)cc1)(c1ccccc1)c1ccc(F)cc1", "note": "(stereo not drawn)", "inhibition": -2.55},
      {"compound": "Cc1ccc(S(=O)(=O)Nc2c(C)nn(C)c2C)cc1", "inhibition": -3.98},
      {"compound": "Cc1cc(C)n(C(=O)CCC(=O)Nc2ccc(C)c(C)c2)n1", "inhibition": -4.23},
      {"compound": "Cc1[nH]c2ccccc2c1NC(=O)CN1CCN(c2cccc(C(F)(F)F)c2)CC1", "inhibition": 8.35},
      {"compound": "COc1ccc(-c2ncnc(C(F)(F)F)c2-c2csc(C)n2)c(O)c1", "inhibition": -3.59}
    ]}
  ]
}
